Test results published in ChEMBL document CHEMBL4513216, “Probing the Open Global Health Chemical Diversity Library for Multistage-Active Starting Points for Next-Generation Antimalarials” (ACS Infect Dis, 2020).
Out of some 69,000 compounds screened, about 8,600 (12%) showed an effect of 50% or more. Many of the other results were omitted from the sample, so strong results are more common in it than they were.

System: Plasmodium berghei
Assay: Screen against P. berghei liver stage (PbLuc), transformed with Luciferase, at 10uM
Assay type: functional, HepG2
Conditions: tested at 10 uM

Compound | INHIBITION [%]
CN1CCN(C(=O)c2csnn2)c2ccccc21 | 23.2
CN1CCN(CCO)C(=O)C12CCN(Cc1ccsc1)CC2 | 18.2
CN(Cc1ccccn1)C1CCC[C@@H]2CN(CC3CC3)C[C@H]12 (stereo partly drawn) | 22.2
Nc1nc2nc(C3CCCN(C(=O)c4cncs4)C3)ccc2s1 (stereo not drawn) | 18.3
Cc1ccc(CCC(=O)N2CCOCC2)cc1Cl | -18
NC(=O)c1ccccc1Oc1cccc(C2CCCNC2)n1 (stereo not drawn) | -13.2
COc1ccc(CN2C[C@H]3CN(c4ccsc4)C(=O)[C@H]3C2)cc1 | 50
Cc1ccc(-c2nc(CC(=O)NCC3CCOC3)cs2)o1 (stereo not drawn) | 71.2
O=C(c1cc(-c2cccs2)cs1)N1CCOCC1 | -132
O=C1NCC2(CCCN(C(=O)c3ccc4c(c3)CCCO4)CC2)O1 (stereo not drawn) | 38.3
O=C(c1ccccc1F)N1CCC2(CC1)CC(N1CCCC1)CO2 (stereo not drawn) | 44.8
CCNC(=O)NC(=O)CN1CCC(c2cccc(F)c2)C1 (stereo not drawn) | 15.8
O=C(NCCCc1ccncc1)C1CCCN(Cc2ccco2)C1 (stereo not drawn) | 19.5
Fc1ccc(-c2cnc(C3CCNCC3)cn2)cc1 | 37.85
CCN1CCC(CC(=O)NCc2nc(C)cc(C)n2)CC1 | 69.9
O=c1[nH]c(NCCO)nc2c1C1(CCCCC1)Cc1ccccc1-2 | 66.5
Cc1cnc2c(c1NCc1ccc(F)cc1)c(=O)n(C)c(=O)n2C | 51.2

Compound | INHIBITION [%]
COc1ccc(C(=O)NC2CC2)c(OC2CCN(CCCSC)CC2)c1 | 60.3
Cc1cc(C(=O)NC2CCC3(CCC(=O)N3C)CC2)no1 (stereo not drawn) | 28.4
Cn1cncc1CN1CCC(O)(Cn2nc(-c3cccs3)oc2=O)CC1 | 38.7
O=C(NCc1ccco1)c1nn(C2CCS(=O)(=O)C2)c2c1CCCC2 (stereo not drawn) | -18.2
CC(C)N1[C@@H](C(=O)NCCN(C)C)C[C@H]2CN(c3ncccn3)C[C@H]21 | 37.8
CCc1nc2ccccc2c(=O)n1CC1(O)CCN(CC(=O)OC)CC1 | 13.5
Cc1ccc(CNCC2CCN(CC(O)c3ccccc3)CC2)o1 (stereo not drawn) | -23.8
CC1CCN(CC(=O)N(C)CCc2noc(C3CC3)n2)C1=O (stereo not drawn) | -22.1
COCCCOc1ccc(C(=O)N(C)CCC(C)C)cn1 | 39.7
Cc1nc(-c2ccco2)ccc1C(=O)N1CCn2c(C)nnc2C1 | -17.6
O=C1NC2(Cc3ccccc31)CN(CC1CCNC1)C2 (stereo not drawn) | 46.6
CO[C@@H]1CN(c2ccccc2)S(=O)(=O)[C@@]12CCN(C(C)=O)C2 | 34.3
CN(C)C(=O)COC[C@]12COC[C@H]1CN(CCc1ccccc1)C2 | 24.3
CN1C[C@@H](COCC2CC2)[C@H]2CCN(Cc3ccco3)CC[C@H]2C1=O | 46.7
CCS(=O)(=O)NCC(=O)N1CCC(c2cc3ccccc3[nH]2)CC1 | -17.8
O=C(c1cc(F)cc(F)c1)N1CCC(O)(C(F)(F)F)CC1 | 25.4
